Sampled rows, rich in hits. Any-hit rate of the full collection: about 3.5%.
GPR151 activ – activators of human GPR151, primary screen, cell-based, PathHunter beta-arrestin, luminescence | G-protein coupled receptor 151 (Homo sapiens), Q8TDV0 | PathHunter beta-arrestin GPR151 cells | activation, % at 11.2 µM | 650,000 compounds, 1% hits | AID 1508602, 2020; in the data active means activation above about 4.9%;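 further: 0% = median of compound wells and 100% = cells with positive control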
TEAD-YAP inh – TEAD-YAP interaction inhibition, primary screen, TEAD-YAP interaction inhibitor project, luminescence, HEK-TIYL cells | TEAD-Gal4/YAP UAS-luciferase luminescence | inhibition, % at 9.12 µM | 640,000 compounds, 1.4% hits | AID 1259422, 2018; in the data active means inhibition above about 32%;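 further: 0% = median of test compound wells and 100% = reference inhibitor wells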
MITF primary – MITF inhibitors, primary screen, biochemical, AlphaScreen, human. Microphthalmia-associated transcription factor (Homo sapiens), O75030. AlphaScreen MITF homodimerization, bead proximity signal. inhibition, % at 2.6 µM. 650,000 compounds, 0.91% hits; in the data active means inhibition above about 50%;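 further: 0% = vehicle wells with protein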
Target sequence (O75030 whole entry, looked up): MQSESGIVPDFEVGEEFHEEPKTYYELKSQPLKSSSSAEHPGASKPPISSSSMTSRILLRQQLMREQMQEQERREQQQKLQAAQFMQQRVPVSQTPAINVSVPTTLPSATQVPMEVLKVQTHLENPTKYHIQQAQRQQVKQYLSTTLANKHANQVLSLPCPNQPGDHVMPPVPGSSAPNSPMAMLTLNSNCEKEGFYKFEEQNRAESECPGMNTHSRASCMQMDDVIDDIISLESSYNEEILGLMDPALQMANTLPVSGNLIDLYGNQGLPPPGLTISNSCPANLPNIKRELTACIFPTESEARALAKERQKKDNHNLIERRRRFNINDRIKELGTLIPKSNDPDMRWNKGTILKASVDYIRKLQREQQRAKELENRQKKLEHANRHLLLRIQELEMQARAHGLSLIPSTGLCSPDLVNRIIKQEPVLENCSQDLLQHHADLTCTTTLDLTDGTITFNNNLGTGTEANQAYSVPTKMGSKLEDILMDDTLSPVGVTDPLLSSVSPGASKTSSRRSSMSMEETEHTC
FBW7 act – FBW7 E3 ligase activators, primary screen, biochemical, AlphaScreen, human. 650,000 compounds, 0.13% hits. normalized activity (activation), % at 26.1 µM. F-box/WD repeat-containing protein 7 (Homo sapiens), Q969H0. AlphaScreen FBW7–phospho-cyclin E peptide binding, activator screen; in the data active means normalized activity above about 1.9%;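 further: purified mutant Fbw7 with reduced substrate affinity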
MITF inh conf – MITF inhibitors, retest of hits, confirmation, biochemical, AlphaScreen, triplicate; shares compounds with MITF primary; AlphaScreen MITF homodimerization, biotin/His-MITF beads; inhibition, % at 2.6 µM; 4,700 compounds, 16% hits;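 active means inhibition above a cutoff derived from the DMSO control wells, cut at about 28% in these data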;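 further: 0% = MITF dimer wells with DMSO only; inhibitors lower the bead chemiluminescence by keeping MITF from dimerizing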
AS interf DR – AlphaScreen optical interference compounds, dose response, counter-screen, biochemical, HTS. shares compounds with MITF primary. AlphaScreen optical interference counterscreen, cell-free. IC50, µM. 480 compounds, 6% hits. AID 1259373, 2018; call rule not given here
AS interf ctr – AlphaScreen optical interference compounds, counter-screen for MITF inhibitor project, biochemical, triplicate. shares compounds with MITF primary. LysRS AlphaScreen counterscreen, signal interference. inhibition, % at 2.6 µM. 4,700 compounds, 7.6% hits;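 active means inhibition above a cutoff derived from the DMSO control wells, cut at about 30% in these data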
* = called active by the depositor; / = no result shown.

SMILES | GPR151 activ | TEAD-YAP inh | MITF primary | FBW7 act | MITF inh conf | AS interf ctr | others
COc1ccc(OC)c(CN2CCN(C(=O)CCC3CCCC3)CC2)c1 | 2 | -10 | 52* | 0 | -4 | -6
COc1ccccc1CNCC(=O)c1ccc(OC)c(OC)c1 | 0 | 2 | 68* | 0 | -6 | 0
O=C(CSc1ccc2nnc(-c3cccnc3)n2n1)N1CCCCCC1 | -1 | 2 | 10 | 0 | / | /
COc1cc(CN2CCN(Cc3ccccc3Cl)CC2)c([N+](=O)[O-])cc1OC | 1 | 6 | 82* | 0 | 6 | 13
Cc1ccc(OCCCN2CCCC2)c([N+](=O)[O-])c1 | 0 | 0 | 38 | 0 | / | /
CCSC1=C(C#N)C(c2cc(OC)ccc2OC)CC(=O)N1 (stereo not given) | 0 | -4 | 15 | 0 | / | /
COC(=O)c1ccc2c(=O)n(CCc3ccc(OC)c(OC)c3)c(SCC(=O)Nc3ccc(C)cc3)nc2c1 | -1 | 0 | 1 | 0 | / | /
CSc1nnc(NC(=O)c2ccc(F)cc2)s1 | -8 | -35 | -17 | 0 | / | /
CN(C)c1c(C(=O)N2CC(=O)Nc3ccccc32)cc([N+](=O)[O-])cc1[N+](=O)[O-] | 1 | 6 | 17 | 0 | / | /
O=C(/C=C/c1ccco1)Nc1cccc(NC(=O)/C=C/c2ccco2)n1 | -1 | -48 | 82* | 0 | 49* | 1 | AS interf DR=>6.7
CCOC(=O)C1=C(C)NC2=C(C(=O)C(C(=O)OC)C(C)C2)C1c1ccc(O)c(OCC)c1 (stereo not given) | 0 | 1 | 0 | 0 | / | /
CN(C)CCCNC(=O)c1cccc(CN(C(=O)c2nc3ccc(-c4cn[nH]c4)cc3s2)C2CC2)c1 | -1 | -3 | 60* | 1 | 50* | 14 | AS interf DR=>6.5
CCN1CCN(CCCNC(=O)COc2ccc3c(c2)C(=O)CC(C)(C)O3)CC1 | 1 | 6 | 57* | 0 | -1 | 10
COc1ccc(S(=O)(=O)NCC(c2ccc3c(c2)CCN3C)N2CCN(C)CC2)cc1 (stereo not given) | 0 | 8 | -6 | 0 | / | /
COc1cc2ccccc2cc1-c1nc(-c2nonc2N)no1 | 0 | 9 | 13 | 0 | / | /
O=C(c1ccc(=O)oc1)N1CCc2ccccc21 | 0 | 4 | 74* | 0 | 76* | 11 | AS interf DR=>7.5
COc1cc(Nc2ccc(NC(=O)c3cccc(F)c3)cc2)nc(C)n1 | 1 | 15 | 57* | 0 | -5 | -6
Cc1onc(-c2ccccc2Cl)c1C(=O)Nc1nnc(CC(C)C)s1 | 1 | 2 | -5 | 0 | / | /
CCN1CCN(CCCOc2ccccc2-c2ccccc2)CC1 | 1 | 11 | 60* | 0 | 7 | 10
O=C(OCC(=O)c1ccc([N+](=O)[O-])cc1)C(=O)OCC(=O)c1ccc([N+](=O)[O-])cc1 | 0 | 3 | 61* | -1 | 8 | 29
c1ccc(-c2ccccc2OCCCN2CCNCC2)cc1 | -1 | -2 | 64* | 0 | -2 | 10
O=C(CSc1nc2ccccc2c(=O)n1CCCN1CCCCC1)Nc1ccccc1Cl | 2 | -18 | -7 | 0 | / | /
C=CC1=C(C(=O)O)N2C(=O)[C@@H](NC(=O)/C(=N\O)c3csc(N)n3)[C@H]2SC1 (stereo in doubt) | 1 | -8 | 59* | 0 | 59* | 46*
c1ccc(Oc2ccc(-c3nc4ccccc4nc3-c3ccccc3)cc2)cc1 | -2 | -12 | 0 | 0 | / | /
COc1cc(CN2CCN(Cc3ccccc3Br)CC2)cc2c1OCO2 | -1 | 1 | 73* | 0 | 8 | 14
SMILES | GPR151 activ | TEAD-YAP inh | MITF primary | FBW7 act | MITF inh conf | AS interf ctr | others
CCN1CCN(C(c2ccc3ncccc3c2)c2nnnn2CCOC)CC1 (stereo not given) | 0 | 0 | 0 | 0 | / | /
CC(C)(Oc1ccc(Cl)cc1)C(=O)N1CCCC1 | 1 | 2 | 15 | 0 | / | /
COc1cccc(C(=O)N2CCN(Cc3ccc(Br)cc3)CC2)c1 | 0 | 8 | 61* | 0 | 21 | 9
COc1cc(Nc2nc3ccc(C(=O)NCc4cccc(C(F)(F)F)c4)cc3s2)cc(OC)c1OC | 2 | 10 | -3 | 0 | / | /
O=C(CC1C(=O)NCCN1C/C=C/c1ccccc1)NCCCc1cccnc1 (stereo not given) | 0 | 1 | 64* | 0 | 4 | 3
COc1cccc(CN2CCN(Cc3ccc(OC)c(Br)c3)CC2)c1 | 0 | 2 | 66* | 0 | 13 | 9
CC1=CC2=NC(Cc3ccc(Cl)cc3)(NC(=O)c3ccccc3)C(=O)N2C=C1 (stereo not given) | 1 | 6 | -3 | 0 | / | /
CCC(=O)c1ccccc1OCCN1CCN(Cc2ccccc2)CC1 | 1 | 14 | 66* | 0 | 7 | 3
Cc1nc2c(C(=O)NC3CCCC3)cnn2c(C)c1Cc1ccc(F)cc1 | 1 | -5 | -10 | 0 | / | /
O=C(OC1CCCC1=O)c1ccc(N2CCCC2=O)cc1 (stereo not given) | -2 | -21 | 62* | 0 | 44* | 10 | AS interf DR=>7.2
COc1cccc(CC(=O)Nc2nnc(-c3ccco3)c(-c3ccco3)n2)c1 | 1 | -4 | 63* | -1 | 80* | 15 | AS interf DR=>6.5
Cc1ccc(C2=NC(c3ccc(C)cc3)NC(c3cc(Br)ccc3O)C2)cc1 (stereo not given) | 1 | 9 | 13 | 1 | / | /
COc1cc([N+](=O)[O-])cc2sc(NC(=O)c3ccccc3Br)nc12 | 2 | -1 | -8 | 0 | / | /
CC1=NN(c2ccc3cccc(O)c3n2)C(=O)C1 | 2 | 7 | 90* | 0 | 115* | 101*
O=C(C1CC1)N1CCN(c2ccc(-c3ccccn3)nn2)CC1 | -6 | -15 | 122* | -2 | 112* | 101*
Cc1ccc(C)n1C(CC(=O)O)c1ccsc1 (stereo not given) | 1 | 4 | 80* | 0 | 68* | 11 | AS interf DR=>6.8
NC1CCN(Cc2cccc(F)c2)CC1 | 0 | -2 | -13 | 0 | / | /
O=C1c2ccc(-c3nc4ccccc4c(=O)o3)cc2C(=O)N1c1ncc([N+](=O)[O-])s1 | 1 | 1 | 56* | 0 | -10 | -7
COCCn1c(Cc2cccn2C)nnc1SCC(=O)Nc1cccc(OC)c1 | 4 | 14 | 26 | 1 | / | /
Nc1cc(C(=O)OCC(=O)NCCCN2CCCC2=O)ccc1Cl | 2 | 2 | 9 | 0 | / | /
Cc1nc2sccn2c(=O)c1S(=O)(=O)NC1CCCCC1 | 0 | 2 | 14 | 1 | / | /
Cc1ccc(OCCN2CC(C)OC(C)C2)c(Cl)c1 (stereo not given) | 1 | -10 | 65* | 0 | 9 | 7
CCC(CC)N1CCN(Cc2ccco2)CC1 | -1 | -5 | 53* | 0 | 6 | 2
